Sampled rows, rich in hits. Any-hit rate of the full collection: about 12%.
G9a inh: qHTS Assay for Inhibitors of Histone Lysine Methyltransferase G9a | AID 504332, 2011 | Histone-lysine N-methyltransferase EHMT2 (Homo sapiens), Q96KQ7 | 350,000 tested, 8.8% active | Potency, µM (top dose mostly 102 µM), inactives show at the highest dose activity, negative = inhibition, hits mostly inhibitors | G9a H3K9 monomethylation, AlphaScreen, 2 h; note: % is set by controls: 0 for no effect and ±100 for the full control effect; nearly all actives have a fitted effect of over 75% in size
Target sequence (Q96KQ7 913-1193 limits assumed): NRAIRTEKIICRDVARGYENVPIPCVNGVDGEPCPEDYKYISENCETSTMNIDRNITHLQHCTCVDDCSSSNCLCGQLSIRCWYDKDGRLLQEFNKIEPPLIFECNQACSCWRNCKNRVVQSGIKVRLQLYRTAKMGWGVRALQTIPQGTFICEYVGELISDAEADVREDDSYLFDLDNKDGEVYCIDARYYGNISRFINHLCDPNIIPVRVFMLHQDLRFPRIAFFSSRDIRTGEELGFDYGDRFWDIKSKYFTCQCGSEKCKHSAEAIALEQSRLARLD
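Enzyme 20 nM + cpd, 15 min RT; add b-H3K9 pep 500 nM / SAM 20 uM; 2 h RT; anti-H3K9me1 Ab 0.5 ug/mL + SA donor / anti-rabbit acceptor beads 20 ug/mL each, 10 min; AlphaScreen read.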
BAZ2B block: qHTS Assay for Inhibitors of BAZ2B; Potency, µM (titrated, usually from 114 µM), for inactives: at the top dose activity change, negative = inhibition, usual class: inhibitors; 360,000 tested, 4.4% active; AlphaScreen BAZ2B-H3K14Ac peptide displacement; note: % is set by controls: 0 for no effect and ±100 for the full control effect; nearly all actives have a fitted effect of over 60% in size
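AlphaScreen luminescence quantifies BAZ2B engagement of H3K14Ac peptide; the protein and biotinylated peptide are both at 50 nM final, buffer PBS pH 7.4 with 0.01% Tween-20, all steps at room temperature.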
HP1b binding inh: HTS for Inhibitors of HP1-beta Chromodomain Interactions with Methylated Histone Tails; 390,000 tested, 0.56% active; AlphaScreen HP1-beta / biotin-H3K9me3 peptide binding; AID 540317, 2011; Potency, µM (doses to about 114 µM), inactives show top-dose activity change, negative = inhibition, actives largely listed as inhibitors; note: nearly all actives have a fitted effect of over 70% in size
Target sequence (P83916 whole entry, looked up): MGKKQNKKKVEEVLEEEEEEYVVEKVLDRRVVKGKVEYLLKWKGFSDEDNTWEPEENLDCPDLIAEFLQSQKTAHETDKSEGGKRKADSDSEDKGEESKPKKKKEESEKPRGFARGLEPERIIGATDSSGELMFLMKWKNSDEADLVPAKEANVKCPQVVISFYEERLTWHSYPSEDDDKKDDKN
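AlphaScreen: HP1-beta (50 nM) preformed 30 min with biotin-H3(1-18)K9me3 peptide (50 nM) in PBS pH 7.4, 0.01% Tween-20. Compound added for 30 min at RT, then streptavidin donor/nickel chelate acceptor beads (10 ug/mL) for 30 min.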
Sfp PPTase inh: qHTS Assay for Inhibitors of Bacillus subtilis Sfp phosphopantetheinyl transferase (PPTase). 4'-phosphopantetheinyl transferase ffp (Bacillus subtilis), Q9F4F7. Biochemical Sfp PPTase activity, qHTS. Potency, µM, for inactives: largest response in the series, negative = inhibition, usual class: inhibitors. 310,000 tested, 3.5% active;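 note: the enzyme is Sfp with the accession as filed and its product quenches rhodamine fluorescence; 0% = enzyme reaction without inhibitor and -100% = no enzyme wells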
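After 15 min at room temperature with compound, 15 nM Sfp received 5 uM rhodamine-CoA plus 12.5 uM BHQ-2-ybbR (50 mM Hepes pH 7.6, 10 mM MgCl2). Rate came from the fluorescence difference over 30 min, ex 525/em 598 nm.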
JMJD2A Tudor inh: qHTS Assay for Inhibitors of JMJD2A-Tudor Domain. Lysine-specific demethylase 4A (Homo sapiens), O75164. AlphaScreen JMJD2A-Tudor / H3K4me3 peptide binding. Potency, µM (series often up to 114 µM), inactives show at the top dose activity change, negative = inhibition, hits mostly inhibitors. 390,000 tested, 4.4% active. AID 504339, 2011; note: % is set by controls: 0 for no effect and ±100 for the full control effect; nearly all actives have a fitted effect of over 50% in size
* marks the source's active call; other numbers are inactive results; [ ] = another dose, or the depositor's remark. Calls come from the whole dose curve; as a rule, active = well fitted curve in the direction sought with a large enough effect; inconclusive = small, poorly fitted or top-dose-only effect, or another doubt; inactive = no such curve, though single readings can be large; an effect the other way counts as inactive or inconclusive. Potency is the fitted concentration of half-maximal effect.

Results for Cc1cccc(Cn2c(SCCN3CCOCC3)nc3c2c(=O)n(C)c(=O)n3C)c1 ?
G9a inh: 44.7µM*; BAZ2B block: 4.9%; HP1b binding inh: 2.6%; Sfp PPTase inh: 12.3%; JMJD2A Tudor inh: -20.4%

Results for CSc1nnc(NC(=O)c2nc(S(=O)(=O)Cc3ccccc3)ncc2Cl)s1 ?
G9a inh: 50.1µM*; BAZ2B block: 44.7µM*; HP1b binding inh: -1.9%[57 µM]; Sfp PPTase inh: -9.7%; JMJD2A Tudor inh: 15.8µM*

How did Nc1c(-c2ccccc2)cnn1-c1cccc(Cl)c1 do in these assays?
G9a inh: 8.9%; BAZ2B block: 1.1%; HP1b binding inh: 34.7%; Sfp PPTase inh: 4.1%; JMJD2A Tudor inh: 3.4%

How did Cc1cc2nc3c(=O)[nH]c(=S)[nH]c3nc2cc1NC(=O)C(F)(F)F do in these assays?
G9a inh: 28.2µM*; BAZ2B block: -38.2%; HP1b binding inh: 11.4%; Sfp PPTase inh: 79.4µM*; JMJD2A Tudor inh: -10.3%

What do the screens show for `Cc1ccc2c(CN3CCN(CCO)CC3)cc(=O)oc2c1C`?
G9a inh: -4.2%[59 µM]; BAZ2B block: 7.4%; HP1b binding inh: 20.4%; Sfp PPTase inh: 19.7%; JMJD2A Tudor inh: -16.0%

Results for Cc1nn(C)c(C)c1C1Nc2ccccc2C(=O)N1O (configuration not stated) ?
G9a inh: 12.6µM*; BAZ2B block: -19.1%; HP1b binding inh: 49.8%; Sfp PPTase inh: -3.1%; JMJD2A Tudor inh: -13.0%[57.1 µM]

Results for O=C(NCCN1CCCC1)c1ccc2c(c1)N(Cc1ccc(F)cc1)C(=O)c1ccccc1S2=O (configuration not stated) ?
G9a inh: 39.8µM*; BAZ2B block: 1.4%; HP1b binding inh: 26.6%; Sfp PPTase inh: 0.5%; JMJD2A Tudor inh: -21.5%

Results for CC(C)C[C@@H](CC(=O)N[C@@H](CCC(=O)O)CC(=O)O)NC(=O)[C@@H]1CCCC[C@H]1NC(=O)C[C@H](CCCN)NC(=O)C[C@H](Cc1c[nH]c2ccccc12)NC(=O)[C@@H]1CNCC[C@H]1N ?
Sfp PPTase inh: -12.0%

What do the screens show for `Oc1ccccc1C=NNC(=S)NN=Cc1ccccc1O`?
HP1b binding inh: -16.2%[57 µM]; JMJD2A Tudor inh: 20µM*

How did CNC(CC(=O)c1ccc([N+](=O)[O-])cc1)C(Cl)(Cl)Cl (configuration not stated) do in these assays?
G9a inh: 3.98µM*; BAZ2B block: inconclusive; HP1b binding inh: 15.8µM*; Sfp PPTase inh: 10µM*; JMJD2A Tudor inh: inconclusive

What do the screens show for `COc1ccccc1OCC(=O)N1CCCC(Nc2ccc(C)c(C)c2)C1` (configuration not stated)?
BAZ2B block: inconclusive; HP1b binding inh: -28.4%; Sfp PPTase inh: 3.1%; JMJD2A Tudor inh: inconclusive

How did COc1ccc(N2CCN(CCCNC(=O)c3ccc4nc(CCc5ccccc5)oc4c3)CC2)cc1 do in these assays?
G9a inh: inconclusive; BAZ2B block: 31.6µM*; HP1b binding inh: -15.5%[57 µM]; JMJD2A Tudor inh: 22.4µM*

Results for COc1ccc(CCNC(=O)COC(=O)/C=C/c2ccc3c(c2)OCO3)cc1OC ?
HP1b binding inh: 1.4%; JMJD2A Tudor inh: -15.0%

Results for COc1cccc(C(=O)Nc2cc3c(cc2N2CCOCC2)n(C)c(=O)n3C)c1 ?
G9a inh: 20µM*; BAZ2B block: inconclusive; HP1b binding inh: 79.5%; Sfp PPTase inh: -2.5%; JMJD2A Tudor inh: -6.9%

What do the screens show for `Nn1c(SCC(=O)Nc2nccs2)nnc1C1CC1`?
G9a inh: 39.8µM*; BAZ2B block: -22.3%; HP1b binding inh: 35.2%; Sfp PPTase inh: -16.0%; JMJD2A Tudor inh: -1.1%

How did c1ccc(N/N=C(\Cc2ncc[nH]2)c2ccccc2)cc1 do in these assays?
G9a inh: 2.82µM*; BAZ2B block: inconclusive; HP1b binding inh: inconclusive; Sfp PPTase inh: -5.7%; JMJD2A Tudor inh: -27.8%[57.1 µM]

Results for COc1cc(C2C(C#N)=C(N)N(N(C)C)C3=C2C(=O)CC(C)(C)C3)cc(OC)c1OC (configuration not stated) ?
G9a inh: 13.6%[12.7 µM]; BAZ2B block: -5.5%; HP1b binding inh: -13.5%; Sfp PPTase inh: 8.3%; JMJD2A Tudor inh: -17.5%

How did CC(C)C(=O)Nc1cccc(NC(=S)NC(=O)c2ccc3c(c2)OCO3)c1 do in these assays?
G9a inh: 65.0%; BAZ2B block: -14.6%; HP1b binding inh: 10.8%; Sfp PPTase inh: 22.2%; JMJD2A Tudor inh: 22.4µM*

How did CC(=O)OCC1=C(C(=O)O)N2C(=O)[C@@H](NC(=O)Cc3cccs3)[C@@H]2SC1 do in these assays?
G9a inh: inconclusive; Sfp PPTase inh: -5.0%

Screening results: PubChem BioAssay, National Center for Advancing Translational Sciences (NCATS)
